Assay results: PubChem BioAssay AID1159580 (chemical genetic matrix, 2015)
About 2,000 (36%) of roughly 5,500 compounds were called active. Roughly 18% stayed inconclusive and do not appear here. No stated cut-off is given here; in the data, active means normalized growth mostly below about 0.91 (no sharp cut-off); inconclusive means no clear call, values can overlap the other calls; inactive means mostly above about 0.92. The list shows a part of the results.

Test: chemical genetic growth profiling, strain panel (AID 1159580);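 further: tested at 20 µM; growth read once vehicle control cultures reached saturation at 30 °C; 1 = growth at the plate median or of vehicle wells; lower values mean less growth of the strain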
Settings: growth OD

Measured: normalized growth

C=C1C(=O)O[C@@H]2C[C@@]3(C)CCC[C@H](C)C3=C[C@H]12
active: S. cerevisiae deletion strains, locus YKL085W, strain MDH1 (second series), active compounds read low 0.909 | S. cerevisiae deletion strains, locus YKL085W, strain MDH1, active compounds read low 0.909 | S. cerevisiae deletion strains, locus YKL160W, strain elf1, active compounds read low 0.78 | S. cerevisiae deletion strains, locus YKR001C, strain vps1, active compounds read low 0.496 | S. cerevisiae deletion strains, locus YKR026C, strain gcn3, active compounds read low 0.893 | S. cerevisiae deletion strains, locus YKR091W, strain srl3, active compounds read low 0.913 | S. cerevisiae deletion strains, locus YLL001W, strain dnm1, active compounds read low 0.842 | S. cerevisiae deletion strains, locus YLL026W, active compounds read low 0.869 | S. cerevisiae deletion strains, locus YLL041C, strain sdh2, active compounds read low 0.888 | S. cerevisiae deletion strains, locus YLR027C, strain aat2, active compounds read low 0.827 | S. cerevisiae deletion strains, locus YLR039C, strain RIC1, active compounds read low 0.221 | S. cerevisiae deletion strains, locus YLR221C, strain rsa3, active compounds read low 0.751 | S. cerevisiae deletion strains, locus YLR258W, strain gsy2, active compounds read low 0.819 | S. cerevisiae deletion strains, locus YLR262C, strain YPT6 (second series), active compounds read low 0.259 | S. cerevisiae deletion strains, locus YLR262C, strain YPT6, active compounds read low 0.268 | S. cerevisiae deletion strains, locus YLR268W, strain sec22, active compounds read low 0.668 | S. cerevisiae deletion strains, locus YLR320W, strain mms22, active compounds read low 0.597 | S. cerevisiae deletion strains, locus YLR330W, strain CHS5, active compounds read low 0.848 | S. cerevisiae deletion strains, locus YLR342W, strain FKS1, active compounds read low 0.885 | S. cerevisiae deletion strains, locus YLR357W, strain rsc2, active compounds read low 0.662 | S. cerevisiae deletion strains, locus YLR370C, strain arc18, active compounds read low 0.899 | S. cerevisiae deletion strains, locus YLR371W, strain rom2, active compounds read low 0.646 | S. cerevisiae deletion strains, locus YLR384C, strain iki3, active compounds read low 0.87 | S. cerevisiae deletion strains, locus YLR418C, strain cdc73, active compounds read low 0.31 | S. cerevisiae deletion strains, locus YML016C, strain PPZ1, active compounds read low 0.85 | S. cerevisiae deletion strains, locus YML120C, strain ndi1, active compounds read low 0.818 | S. cerevisiae deletion strains, locus YML124C, strain tub3, active compounds read low 0.896 | S. cerevisiae deletion strains, locus YMR058W, strain fet3, active compounds read low 0.8 | S. cerevisiae deletion strains, locus YMR125W, strain sto1, active compounds read low 0.669 | S. cerevisiae deletion strains, locus YMR129W, active compounds read low 0.847 | S. cerevisiae deletion strains, locus YMR205C, strain PFK2, active compounds read low 0.653 | S. cerevisiae deletion strains, locus YMR223W, strain ubp8, active compounds read low 0.815 | S. cerevisiae deletion strains, locus YMR231W, strain pep5, active compounds read low 0.859 | S. cerevisiae deletion strains, locus YNL071W, strain lat1, active compounds read low 0.377 | S. cerevisiae deletion strains, locus YNL153C, strain GIM3, active compounds read low 0.868 | S. cerevisiae deletion strains, locus YNL209W, strain ssb2, active compounds read low 0.902 | S. cerevisiae deletion strains, locus YNL233W, strain BNI4, active compounds read low 0.828 | S. cerevisiae deletion strains, locus YNL248C, strain rpa49, active compounds read low 0.617 | S. cerevisiae deletion strains, locus YNL271C, strain bni1, active compounds read low 0.855 | S. cerevisiae deletion strains, locus YNL307C, strain MCK1, active compounds read low 0.737 | S. cerevisiae deletion strains, locus YNL322C, strain KRE1 (second series), active compounds read low 0.902 | S. cerevisiae deletion strains, locus YNR049C, strain mso1, active compounds read low 0.903 | S. cerevisiae deletion strains, locus YNR052C, strain pop2, active compounds read low 0.875 | S. cerevisiae deletion strains, locus YOL147C, strain pex11, active compounds read low 0.921 | S. cerevisiae deletion strains, locus YOR001W, strain rrp6, active compounds read low 0.807 | S. cerevisiae deletion strains, locus YOR069W, strain VPS5, active compounds read low 0.915 | S. cerevisiae deletion strains, locus YOR070C, strain gyp1, active compounds read low 0.856 | S. cerevisiae deletion strains, locus YOR080W, strain dia2, active compounds read low 0.908 | S. cerevisiae deletion strains, locus YOR083W, strain WHI5, active compounds read low 0.82 | S. cerevisiae deletion strains, locus YOR106W, strain vam3, active compounds read low 0.752 | S. cerevisiae deletion strains, locus YOR144C, strain elg1, active compounds read low 0.927 | S. cerevisiae deletion strains, locus YOR184W, strain ser1, active compounds read low 0.577 | S. cerevisiae deletion strains, locus YOR265W, strain rbl2, active compounds read low 0.883 | S. cerevisiae deletion strains, locus YOR270C, strain vph1, active compounds read low 0.583 | S. cerevisiae deletion strains, locus YOR290C, strain snf2, active compounds read low 0.785 | S. cerevisiae deletion strains, locus YPL051W, strain arl3, active compounds read low 0.73 | S. cerevisiae deletion strains, locus YPL055C, strain LGE1, active compounds read low 0.722 | S. cerevisiae deletion strains, locus YPL078C, strain atp4, active compounds read low 0.791 | S. cerevisiae deletion strains, locus YPL106C, strain sse1, active compounds read low 0.521 | S. cerevisiae deletion strains, locus YPL240C, strain hsp82, active compounds read low 0.825 | S. cerevisiae deletion strains, locus YPR119W, strain clb2, active compounds read low 0.907 | S. cerevisiae deletion strains, locus YPR163C, strain tif3, active compounds read low 0.749 | S. cerevisiae deletion strains, locus YPR167C, strain met16, active compounds read low 0.899 | S. cerevisiae strains, strain wild type, active compounds read low 0.882
inactive: S. cerevisiae deletion strains, locus YJR043C, strain POL32, active compounds read low 0.88 | S. cerevisiae deletion strains, locus YJR066W, strain TOR1, active compounds read low 0.939 | S. cerevisiae deletion strains, locus YKL009W, strain mrt4, active compounds read low 1.01 | S. cerevisiae deletion strains, locus YKL068W, active compounds read low 0.946 | S. cerevisiae deletion strains, locus YKL190W, strain CNB1, active compounds read low 0.934 | S. cerevisiae deletion strains, locus YLR058C, strain SHM2, active compounds read low 0.898 | S. cerevisiae deletion strains, locus YLR102C, strain apc9, active compounds read low 0.942 | S. cerevisiae deletion strains, locus YLR113W, strain HOG1, active compounds read low 0.991 | S. cerevisiae deletion strains, locus YLR342W, strain FKS1 (second series), active compounds read low 0.864 | S. cerevisiae deletion strains, locus YML032C, strain rad52, active compounds read low 0.923 | S. cerevisiae deletion strains, locus YMR078C, strain ctf18, active compounds read low 0.915 | S. cerevisiae deletion strains, locus YMR307W, strain GAS1, active compounds read low 0.654 | S. cerevisiae deletion strains, locus YNL067W, strain RPL9B, active compounds read low 0.896 | S. cerevisiae deletion strains, locus YNL183C, strain NPR1, active compounds read low 0.959 | S. cerevisiae deletion strains, locus YNL250W, strain rad50, active compounds read low 0.949 | S. cerevisiae deletion strains, locus YNL298W, strain CLA4, active compounds read low 0.943 | S. cerevisiae deletion strains, locus YOL006C, strain TOP1, active compounds read low 0.598 | S. cerevisiae deletion strains, locus YOL012C, strain htz1 0.342 | S. cerevisiae deletion strains, locus YOR061W, strain CKA2, active compounds read low 0.925 | S. cerevisiae deletion strains, locus YOR136W, strain idh2, active compounds read low 0.942 | S. cerevisiae deletion strains, locus YOR231W, strain MKK1, active compounds read low 1.01 | S. cerevisiae deletion strains, locus YOR316C, strain cot1, active compounds read low 0.939 | S. cerevisiae deletion strains, locus YPL256C, strain CLN2, active compounds read low 0.949 | S. cerevisiae deletion strains, locus YPR141C, strain kar3, active compounds read low 0.926 | S. cerevisiae deletion strains, strain wtn01, active compounds read low 0.909
